Source: PubChem BioAssay (NCATS)
Activity calls are given as the source filed them. Where a call stands in place of a potency, no number is given. Calls follow the shape of the dose curve; as a rule, active = well fitted inhibition curve with a large enough effect; inconclusive = small, poorly fitted or top-dose-only effect; inactive = flat fitted curve, though single readings scatter.

These compounds were tested against Luciferin 4-monooxygenase (Photinus pyralis) (UniProt P08659) (assay: Primary firefly luciferase (FLuc) qHTS assay for identification of artifact compounds. (AID 1845220; also: nearly all actives have a fitted effect of over 60% in size)). Settings: purified firefly luciferase, luminescence, 5 min; series mostly up to 54.1 µM.
Source text: PI: Alexander Tropsha Ph.D.
UNC Eshelman School of Pharmacy
University of North Carolina, Chapel Hill, North Carolina
Hits from high-throughput screening (HTS) of chemical libraries are often false positives due to their interference with the assay detection technology. In response to this problem, we generated the largest publicly available library of chemical liabilities and developed a free webtool to predict HTS artifacts, both of which are described herein. More specifically, we generated, curated, and integrated HTS datasets for thiol reactivity, redox activity, and luciferase (firefly and nano) activity. Using these curated datasets, we developed and validated several Quantitative Structure-Interference Relationship (QSIR) models to predict nuisance behavior. […] These models were employed for virtual profiling of the National Center for Advancing Translational Science's (NCATS) in-house library, and 256 compounds for each assay were selected for the experimental validation of nuisance behavior. The BA for these external predictions ranged from 58 to 78% for compounds within the applicability domains of the models. […] The models developed in this study, along with aggregation models previously developed by our group (SCAM Detective) were implemented in "Liability Predictor," an online tool which may be used as part of chemical library design or for triaging HTS hits. Both the models and the curated datasets are publicly available at https://liability.mml.unc.edu/.
SEQUENCE No. (e.g., 1, 2, 3, etc.); […] (e.g., Cells, Incubation, Reagent, etc.); VALUE; DESCRIPTION.
1; Reagent; 3 uL; Luciferase substrate mixture.
2; Compounds and control; 16 nL; Kalypsis pin tool (Wako USA) equipped with a 1536-well pin head.
4; Reagent; 1 uL; Luciferase enzyme.
6; Detection; Luminescence, ViewLux microplate reader.
NOTES (numbers refer to Sequence numbers above)
1. 3 uL of luciferase substrate mixture containing D-luciferin and ATP (final concentrations of 10 uM and 10 uM, respectively) in assay buffer (10 mM Mg-acetate, 0.01% Tween-20, 0.05% bovine serum albumin, 50 mM Tris acetate, pH 7.6) was dispensed into all wells of a 1536-well assay plate (solid-bottom white plate; Greiner Bio One, Monroe, NC).
2. A Wako Pin-tool (Wako Automation, Richmond, VA) was used to transfer 16 nL of compounds (consisting of 7-plates in qHTS format, final concentration range 18.3 nM to 114 uM) or control PTC124 (final concentration range 1.22 nM to 40 uM).
3. 15 min. incubation at room temperature protected from light.
4. 1 uL of luciferase enzyme (final concentration 10 nM, Photinus pyralis luciferase) or buffer was dispensed for a final assay volume of 4 uL.
5. Plates were centrifuged (121xg, 15 seconds) and incubated for 5 minutes.
6. Samples were read for luminescence on a ViewLux CCD imager (PerkinElmer). Data were normalized to no-enzyme (0% activity) and no-inhibitor (DMSO; 100%) controls and the resulting percent inhibition data were fitted to a 4-parameter Hill equation using NCATS in-house software.
With CO[C@@H]1[C@H](O)[C@@H](O[C@@H]2C[C@H]3CC[C@@H]4C(CC[C@]5(C)[C@@H](C6=CC(=O)OC6)CC[C@]45O)[C@@]3(C)[C@H](O)C2)O[C@H](C)[C@@H]1O[C@@H]1O[C@H](CO)[C@@H](O)[C@H](O)[C@H]1O (stereo not given in full) the Potency was “inactive”. In the case of CC(C)=C1CC[C@]23CO[C@H](C2)[C@@](O)(C(=O)O)CCC13 (stereo not given in full), the Potency is reported as “inactive”. For Clc1ccc(N2C[C@H]3CC[C@@H](C2)N3)nn1, the Potency was “inactive”. In the case of C=CC(C)(O)CC/C=C(\C)C(=O)O[C@H]1[C@H](O)[C@@H](CO)O[C@@H](OC(=O)[C@]23CCC(C)(C)CC2C2=CCC4[C@@]5(C)CC[C@H](O[C@@H]6O[C@H](CO[C@@H]7OC[C@H](O)[C@H](O)[C@H]7O[C@@H]7OC[C@@H](O)[C@H](O)[C@H]7O)[C@@H](O)[C@H](O)[C@H]6O)C(C)(C)C5CC[C@@]4(C)[C@]2(C)CC3)[C@@H]1OC1OC(C)C(O[C@@H]2OC[C@@H](O)[C@H](O[C@@H]3OC[C@@H](O)[C@H](O)[C@H]3O)[C@H]2O)C(O)C1O (stereo not given in full), the outcome is reported as “inactive [at 11.6 µM]”. For Cc1cc(C(=O)CN2CCCC2)c(C)n1-c1ccc(F)cc1, the Potency was “inactive”. For CCCN1CCO[C@H]2c3cc(O)ccc3OC[C@@H]21, the Potency was “inactive”. In the case of CCCCCOc1cc2c(cc1-c1cc(/C=C/C(=O)O)ccc1O)C(C)(C)CCC2(C)C, the Potency is reported as “inactive”. In the case of Cc1cn(C[C@H](N)C(=O)O)c(=O)n(Cc2cc(-c3ccccc3)sc2C(=O)O)c1=O, the Potency is reported as “inactive”. For O=C1C[C@@H]2OCC=C3CN4CC[C@]56c7ccccc7N1[C@H]5[C@H]2[C@H]3C[C@H]46, the Potency was “inactive”. For CC[C@H]1CN2CC[C@H]1C[C@@H]2[C@@H](O)c1ccnc2ccc(OC)cc12, the Potency was “inactive”. In the case of CCc1[nH]c2ccc(OC)cc2c1CCN(C)C, the Potency is reported as “inactive”. Clc1ccc(OCC2=NCCN2)cc1Cl was tested, and the Potency was “inactive”. In the case of C=C[C@H]1[C@H](O[C@@H]2O[C@H](CO)[C@@H](O)[C@H](O)[C@H]2O)OC=C2C(=O)OCC[C@H]21, the Potency is reported as “inactive”. CC(C)(O)[C@H]1O[C@H]2CC[C@@]3(C)[C@@](O)(CC[C@H]4Cc5c([nH]c6ccccc56)[C@@]43C)C2=CC1=O was tested, and the Potency was “inactive”. For C[C@H]1C(=O)O[C@H]2[C@H](O)[C@]34C5OC(=O)[C@]3(O[C@@H]3OC(=O)[C@H](O)C34[C@H](C(C)(C)C)[C@H]5O)C12O (stereo not given in full), the Potency was “inactive”. CC1C/C=C/C(O)C(O)CC/C=C/c2cc(O)cc(O)c2C(=O)O1 (stereo not given) was tested, and the Potency was “inactive”. In the case of CN1[C@@H]2CC[C@H]1CC(OC(=O)C1C=Nc3ccccc31)C2 (stereo not given in full), the Potency is reported as “inactive”. C[C@]12CC[C@H]3[C@@H]([C@H](O)CC4=CC(=O)CC[C@@]43C)[C@@H]1CC[C@@H]2O was tested, and the Potency was “inactive”. For O=C(O)c1ccnc2cc(C(OCCN3CCCCC3)c3ccccc3Cl)[nH]c12 (stereo not given), the Potency was “inactive”. For COC(=O)[C@@]12C(=O)C(C)C(=O)[C@]1(C)C(C)=C[C@H]1[C@]3(C=O)CC[C@H](OC(C)=O)C(C)(C)[C@H]3CC[C@@]12C (stereo not given in full), the Potency was “inactive”. COC1C(O)C(OC2CCC3(C=O)C(CCC4C3CCC3(C)C(C5=CC(=O)OC5)CCC43O)C2)OC(C)C1OC1OC(CO)C(O)C(O)C1O (stereo not given) was tested, and the Potency was “inactive”. For COc1cc2c(cc1OC)[C@@]13CCN4CC5=CCO[C@H]6CC(=O)N2[C@H]1[C@H]6[C@H]5C[C@H]43, the Potency was “inactive”. For C=C1[C@@H]2CC[C@@]3(C)[C@H](c4ccoc4)OC(=O)C[C@]13O[C@H]1CC(=O)C(C)(C)[C@H](C(OC(C)=O)C(=O)OC)[C@]12C (stereo not given in full), the Potency was “inactive”. In the case of CCN1CC2(COC)C3[C@@H](OC)C4C1C3(C1C[C@]3(O)[C@H](OC(=O)c5ccccc5)C1[C@]4(OC(C)=O)[C@@H](O)[C@@H]3OC)[C@H](OC)C[C@H]2O (stereo not given in full), the Potency is reported as “inactive”. CC(=O)OC1CC(O)C(C)(C)C2CC(OC(C)=O)C3(C)C(CCC4(C)C(c5ccoc5)C(=O)C5OC543)C12C (stereo not given) was tested, and the Potency was “inactive”. C=C(CO)C(=O)O[C@H]1C/C(C)=C/CC/C(CO)=C/[C@H]2OC(=O)C(=C)[C@H]12 was tested, and the Potency was “inactive”. For N#C[C@@H](O[C@@H]1O[C@H](CO[C@@H]2O[C@H](CO)[C@@H](O)[C@H](O)[C@H]2O)[C@@H](O)[C@H](O)[C@H]1O)c1ccccc1, the Potency was “inactive”. CCC(C)(C#N)O[C@@H]1O[C@H](CO)[C@@H](O)[C@H](O)[C@H]1O (stereo not given in full) was tested, and the Potency was “inactive”. With COC(=O)C12C(=O)C(C)(O)C(=O)C1(C)C(C)=CC1C34CCC(OC3=O)C(C)(CO)C4CCC12C (stereo not given) the Potency was “inactive”. With C[C@@H]1C(=O)O[C@H]2[C@H](O)[C@@]34[C@@H]5OC(=O)[C@@]3(O[C@@H]3OC(=O)[C@@H](O)[C@@]34[C@H](C(C)(C)C)[C@H]5O)[C@@]12O the Potency was “inactive”. OCCCCC#Cc1cncc(OC[C@@H]2CCN2)c1 was tested, and the Potency was “inactive”. In the case of C=C[C@H]1CN2CC[C@H]1C[C@@H]2[C@@H](O)c1ccnc2ccccc12, the Potency is reported as “inactive”. In the case of CCc1c(C(=O)C(N)=O)c2c(OCC(=O)OC)cccc2n1Cc1ccccc1, the Potency is reported as “inactive”. C/C=C(\C)C(=O)O[C@H]1[C@H](OC(C)=O)[C@]2(CO)[C@H](O)[C@H](O)[C@]3(C)C(=CCC4[C@@]5(C)CC[C@H](O[C@@H]6O[C@H](C(=O)O)[C@@H](O)[C@H](O[C@@H]7OC[C@H](O)[C@H](O[C@@H]8OC[C@H](O)[C@H](O)[C@H]8O)[C@H]7O)[C@H]6O[C@@H]6O[C@H](CO)[C@@H](O)[C@H](O)[C@H]6O)C(C)(C)C5CC[C@]43C)[C@@H]2CC1(C)C (stereo not given in full) was tested, and the outcome was “inactive [at 11.6 µM]”. For CC(=O)O[C@H]1C[C@@H](OC(C)=O)C(C)(C)C2C[C@@H](O)[C@]3(C)C(CC[C@@]4(C)[C@H](C5=CC(=O)OC5O)C[C@H]5O[C@]543)[C@]21C (stereo not given in full), the Potency was “inactive”. CN(C)CCc1c[nH]c2ccc(CN3CCN(C)S3(=O)=O)cc12 was tested, and the Potency was “inactive”. For CC1=C2C(=O)C3[C@@H](CC=C4C[C@@H](O)CC[C@@]43C)[C@@H]2CC[C@]12O[C@@H]1C[C@H](C)CN[C@H]1[C@H]2C (stereo not given in full), the Potency was “inactive”. CC(=O)OC12C(O)C(C)C3(O)C4C=C(C)C(=O)C4CC(CO)=CC3C1C2(C)C (stereo not given) was tested, and the Potency was “inactive”. For Cn1ncnc1COc1nn2c(-c3c(F)cccc3F)nnc2cc1C1CCC1, the Potency was “inactive”. For COC1CC(O[C@H]2CC[C@]3(C=O)C4CC[C@]5(C)[C@@H](C6=CC(=O)OC6)CC[C@]5(O)[C@@H]4CC[C@]3(O)C2)OC(C)C1O[C@@H]1O[C@H](CO)[C@@H](O)[C@H](O)[C@H]1O (stereo not given in full), the Potency was “inactive”.
